Data reported in the supplement of paper PMC12632987.
The full ranking holds about 4,500 sequences; the median of “median log2 fold change of GCK-ALFA target abundance (FLAG IP / Myc IP barcode read proportion)” is about 0.078, and the lowest 2% start at about -0.6. Only a selection was taken, and the lowest values are over-represented in it overall.

B1: GBRAP_166_4873 (protein)
chain: HMEELLKKAEKEIEKLLKEASEADEEEQVELYIEIGEIIEELKEAGASLEDILELIERTLKEAKKLGLDVKKLAGIIINVTDFNEEEIDKIDEIVEKVLK
B2: GBRAP_14_3780 (protein)
chain: MEKIEEIIREKAEEIIELLTEIAPEKAEEITEIVEEVVERTIARIKETGNAEEAAEEGRDELLARIAELTADLPAETRARMLAVVAVEFGQAILEIEELL
B3: GBRAP_125_2986 (protein)
chain: EEEELLEDLREIFKALGLSEEDAEEAVKLAREFSLKQTLYALMAALGAEEVADAVAKLTEEQAKEVVKEASEYIKKNPNITPEEVVELLLELAKKQLAKA
B4: GBRAP_78_6666 (protein)
chain: ELEKIIDETLELLTEVIRASKSLPPEVQEAVLDEAVEAATELEEIEEEGPNLEELEEAIKHLEKLLELLEKNKSPELEPLIEKLKKQIEKLKKAKEELEK
B5: GBRAP_95_7066 (protein)
chain: EEDREIAEDLIDTAEDLVEIGLYEQAARAAKAAVEVLKEIGETGELALRAAEVLVKVAEATGDEEAAEAAKEVLERIREAGGDEERIKELEKRLEEAKKK
B6: GBRAP_184_5265 (protein)
chain: KVLERTIKAENVEELIAKMEEVRKEALATGADVIILLEVEKLTKEMIDALFAQLKALRDAGYKGKITVGIDADLTEEMIDYVIKKADEAGVNVVLAISEE
B7: GBRAP_84_6999 (protein)
chain: STDEEIIELAKEIFDRVKGEAAVKILALVLLKVTGETATRILNYALERDPQVAYDALSLAYEVVSEDKEEELEEEARRLMAEESPEVRAKFERLLELMKA
B8: GBRAP_128_3320 (protein)
chain: MDEELLAEFKELAEAAKKADLPTLAKLTAEMVALIGQADAETREEMAEIFRKALEELDAEKLDVVADTLRAEMPKLDPEAARVVADLAVDALNLAEEKEE
B9: GBRAP_11_2689 (protein)
chain: KKEKLEEGAKLAEKGAELVERLLREGVDNEELLAELEKTLEELLKLAKKHASPASQKLTEDIKETWKRLLADPENAEEYARELLAGLRVLAGQYLLEIEE
B10: GBRAP_137_3670 (protein)
chain: MIRVEVELENGLAFARITVEGSPEELERAAEIAEDIAGEIPDLAVSVKLTEEGRLEIDVFGTPESVEAFLRRLAERLDRTVEVTTRDEETGEVRRRVIRP
B11: GBRAP_184_5066 (protein)
chain: SVAEETLEVRDLAEARAKLAALRAAVADHRGDLVVHLVLPEFDREIVALVLEGLAEIRAAGYARRVTVGLDADLTEEEADFAIELADAAGVNLTLALPEE
B12: GBRAP_95_7084 (protein)
chain: EEELEEAEALMATAVDLYDAGLEEQAARAIRDALDELEELGYKVADKELLERLLRHFVALALRHFDAEEVERALALAEASGAPAEIIAALRAALAALRAA
B13: GBRAP_79_6747 (protein)
chain: GVEEARRALVEALRVVLPDLTEEEAAEAVASDEALRAALLRAGISEEMAAELLEAIDAIPELAAERFRRTVERMEGLEPEDRRDVLEATIAAVIYEAEQR
B14: GBRAP_160_4279 (protein)
chain: SEKLLELAEELEEDREEILSLVDEISAEEVRTLAVTDLGSILLEAIDLELLSDEEEDELAKIIDDLDAELAAAADASPAERRAIITRHYDKAIELLRKAA
B15: GBRAP_52_6358 (protein)
chain: ALEEALALLREALAAVAAGDEEEARAILEELVATYSEETILAAFERLAEEVADKDVATAEALLETALLLADVMDEAGRDPAVADDIEAIAARTYMAVKAK
B16: GBRAP_48_5840 (protein)
chain: EEEKREKAIEEILKIIKETAELLEEAKEEGLSEAAFEAILIDAAEEIKEVLEKYLGLGEEFEKLPLEEQLAIVEELVKTYKEEGEEATRKKIKEFIEKLE
B17: GBRAP_186_5371 (protein)
chain: EEEAEKEIEEFIDEAAKKGYVISGVLEVKEFTEEAKKKIFDELEALAEFSAEFGYKGALIIKSTVSEEEFEELKKFVEEKRDELSKETGAEVEVKIVHVK
B18: GBRAP_78_6619 (protein)
chain: ETKEKIIELLDRARDRMREIARREPEVRDLANEAAVLVGTAILMVDTGEESKEEIIEELEEALKVAKELLERLEGRDEESVKLAKEAIEDLKKAIELVKK
B19: GBRAP_160_4698 (protein)
chain: TATAEKLKAFVKEEFEKAKEEIEGESREQRAVILAGTGGEILMELVEDPNATDELEDEVLAIFDDAVATLLANPNLTLEETKALIDEVEAKVLAAIDKHL
B20: GBRAP_166_4925 (protein)
chain: MIEEKVEEARKRLEEVIREGRADPSLTDGQITAAMAYEVAEMLKDIEDEEEKLAVVEEGLRLAKEEGLDPRRLATLTASLYGFSDEERERIDEITEKILA
B21: GBRAP_53_6398 (protein)
chain: AAAAIAAGLAELEALIAEVEADPTLDAADVAARAGALLKALAAAGAPEAELTALARRLAAAVAARGLGVEVSTALAATAAAAGREAVAAVFTEAAVEDLE
B22: GBRAP_128_3157 (protein)
chain: STEEVREETRRLLEEIRESDEEEAREIARELFALILTLSDEEAEAAVEVILELLPELSKEKLEILADVAREMRPEADPFKAELLAEVEVEALNEALELEE
B23: GBRAP_45_5811 (protein)
chain: SEELKETREKLEELLKKAKELAEKLKEEDPEKFTPLLELLEEAEKLLKEEPESLEAWERIEELLEEALKLALDSKKASAELLETLLEAANLALEAKELLE
B24: GBRAP_52_5842 (protein)
chain: MEEEARRLAEELVALAEAGREEELDALIEEIVETLSEEEVMLVLEELARLAAEADPETAEVIFDVADRLADAALAAGFDEMEMSLGLALVGAAVYKALQR
B25: GBRAP_184_5031 (protein)
chain: SVIERTIKADNLEELEAKLEKLKEEVKGSKADLIVTLDIKNPTEEMIKTALKRLGEMKKNGDVSSVTVGFARLLSEELIDVALKTADEEGVKVVLPISEE
B26: GBRAP_52_6157 (protein)
chain: MEARAEAYANALIAAVKAGDEAAIRALMEEIAATLSEEEIELMMAIVAEKVAGLTPEEQERAVEAALELEDILIAAGHDENIASYNTARVAGAAYDALQA
B27: GBRAP_52_6039 (protein)
chain: MEEEMRRKAEEIVELVKAGRRAEAEARIRELVATWSEEELELLGEELARLAREAEPEDLDAVMEAALMLADALEAAGYDPAFADDLLARVAAAAVENLQR
B28: GBRAP_14_3840 (protein)
chain: REEVRRLLLEAVERAVEEVRKFAPEEARERVEALREVLRRAVDEGLETGDLEEAERRLVEVAEAAVRELFADLPPEERGALVAVAVDELVEGFEELEERL
B29: GBRAP_80_6763 (protein)
chain: MMEELEEALEELSELLPELAEELRATVEALLELGVPVEDLLRLLKALVELAKLDKEKAEAILREFIAEVNEAIARGDLEEARALVIDAESDALLEVEELE

Target: GABARAP, O95166
Experiment: median log2 fold change of GCK-ALFA target abundance (FLAG IP / Myc IP barcode read proportion) (log2 ratio); each designed protein is fused to an ALFA-tag nanobody in HEK293 cells to bring the named protein to FLAG-tagged glucokinase (GCK); Myc marks an untargeted standard; higher = target protein stabilised (more abundant)
Conditions: target protein: 3xFLAG-MCP-GCK-ALFA reporter; HEK293 landing pad (RPLP)
In short: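 The readout is target abundance, the per-binder median log2 ratio of FLAG to Myc barcode read proportions. It came from HEK293 landing-pad cells carrying a recombined ALFA-nanobody-fused binder library, induced with 2 μg mL^−1 doxycycline and transfected with a plasmid for a FLAG-tagged target and a Myc-tagged standard. After 48 h, lysates were immunoprecipitated with anti-FLAG and anti-Myc, and circular RNA barcodes were reverse transcribed, amplified and sequenced. Each barcode needed a proportion of at least 10^−7 in both replicates and each binder at least 3 barcodes per replicate, a pseudocount of 10^−6 was added, and the replicates were pooled.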

GABARAP, O95166, sequence (O95166 whole entry, the tested form may be a part): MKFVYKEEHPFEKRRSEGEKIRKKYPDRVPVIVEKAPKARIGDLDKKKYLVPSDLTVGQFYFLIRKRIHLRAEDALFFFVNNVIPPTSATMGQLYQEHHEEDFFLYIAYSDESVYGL

| Binder | median log2 fold change |
| --- | --- |
| B1 | -0.298 |
| B2 | -0.0168 |
| B3 | -0.643 |
| B4 | 0.274 |
| B5 | 0.142 |
| B6 | -0.0191 |
| B7 | -0.601 |
| B8 | 0.0824 |
| B9 | 0.195 |
| B10 | 0.0906 |
| B11 | 0.0273 |
| B12 | -0.692 |
| B13 | 0.209 |
| B14 | -0.493 |
| B15 | -0.632 |
| B16 | -0.364 |
| B17 | 0.163 |
| B18 | 0.338 |
| B19 | -0.69 |
| B20 | 0.302 |
| B21 | 0.254 |
| B22 | 0.00897 |
| B23 | 0.129 |
| B24 | -0.837 |
| B25 | 0.0419 |
| B26 | -0.262 |
| B27 | -0.911 |
| B28 | 0.0661 |
| B29 | 0.0537 |
